Data taken from PubChem BioAssay (EPA / NIEHS).
More than one record can exist for a structure, and the calls need not agree. Activity calls are given as the source filed them. Rule for the calls: active = hit-call score of the fitted dose curve at least 0.9, where 1 is the maximum; inactive = score below 0.9.

Target: Hepatocyte nuclear factor 6 (Homo sapiens) (UniProt Q9UBC0)
Test: ATG_HNF6_CIS: Attagene CIS-FACTORIAL HepG2 Assay for human Hepatocyte Nuclear Factor 6 (HNF6) (AID 2282952)
Conditions: HepG2 Attagene cis-factorial HNF6 reporter transcription; actives raise or lower the signal
Protocol: ATG_CIS is a cell-based, multiplexed-readout assay that uses HepG2, a human liver cell line, with measurements taken at 24 hours after chemical dosing in a 24-well plate.ATG_HNF6_CIS is one of 52 assay component(s) measured or calculated from the ATG_CIS assay. It is designed to make measurements of mRNA induction, a form of inducible reporter, as detected with fluorescence intensity signals by Reverse transcription polymerase chain reaction (RT-PCR) and Capillary electrophoresis technology.Data from the assay component ATG_HNF6_CIS was analyzed into 1 assay endpoint. This assay endpoint, ATG_HNF6_CIS, was analyzed with bidirectional fitting relative to DMSO as the negative control and baseline of activity. Using a type of inducible reporter, measures of mRNA for gain or loss-of-signal activity can be used to understand the reporter gene at the transcription factor-level as they relate to the gene ONECUT1. Furthermore, this assay endpoint can be referred to as a primary readout, because this assay has produced multiple assay endpoints where this one serves a reporter gene function. To generalize the intended target to other relatable targets, this assay endpoint is annotated to the dna binding intended target family, where the subfamily is homeobox protein.
Human liver HepG2 cells are transiently transfected with multiple reporter transcription units (MRTUs) in 6-well plates using FuGene 6 reagent (Roche; 3 ml FuGene/1 mg DNA). The MRTU constructs are regulated by a cis-regulating element (promoter). […] A major difference between the CIS and TRANS system is that in CIS activities of endogenous TFs are measured, whereas the TRANS assay evaluates changes in activities of exogenous, chimeric NR-Gal4 proteins. […] At the end of 24 hour incubation, total RNA was isolated using TriZol reagent (Invitrogen). The isolated RNA is then reverse-transcribed using oligo(dT) primer and Mo-MLV reverse transcriptase (Invitrogen) with DNAse I (Ambion) treatment for 30 min. The one-tenth of the produced cDNA was amplified by PCR using Taq DNA polymerase (Invitrogen) and two reporter sequence-specific primers. The PCR products were fluorescently labeled by primer extension with 6-arboxyfluorescein (6-FAM) 5'-labeled reporter sequence-specific primer (2 min at 95 C, 20 s at 68 C and 10 min at 72 C) and these products were digested with 5U of HpaI (New England Biolabs) for 2h at 37 C. The fragments were purified using Qiaquick PCR columns (Qiagen), analyzed on an ABI 3130xL genetic analyzer (Applied Biosystems) with peak positions identified by using a set of X-rhodamine (ROX)-labeled MapMarker1000 molecular weight standards (BioVentures). The raw capillary electrophoresis data was processed using Attagraph software (Attagene).

Hepatocyte nuclear factor 6 (Homo sapiens), sequence (Q9UBC0 whole entry, looked up): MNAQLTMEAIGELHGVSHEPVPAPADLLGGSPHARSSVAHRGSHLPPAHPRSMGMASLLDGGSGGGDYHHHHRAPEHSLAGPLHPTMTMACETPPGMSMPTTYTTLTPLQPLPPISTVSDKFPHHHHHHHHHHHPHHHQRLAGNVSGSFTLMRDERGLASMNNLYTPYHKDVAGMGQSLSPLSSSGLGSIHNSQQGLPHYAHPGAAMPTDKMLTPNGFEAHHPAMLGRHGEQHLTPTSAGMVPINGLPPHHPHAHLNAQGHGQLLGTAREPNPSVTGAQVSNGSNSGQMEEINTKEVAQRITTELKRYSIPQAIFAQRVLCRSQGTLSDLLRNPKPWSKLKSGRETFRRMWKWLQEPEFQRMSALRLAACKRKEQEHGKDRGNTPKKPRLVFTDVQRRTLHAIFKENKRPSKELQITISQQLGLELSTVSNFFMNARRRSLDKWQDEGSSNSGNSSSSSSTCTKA

| Structure (SMILES) | outcome | AC50 |
| --- | --- | --- |
| COc1ccc(C(c2ccc(OC)cc2)C(Cl)(Cl)Cl)cc1 | inactive |  |
| CC(C)Oc1cc(-n2nc(C(C)(C)C)oc2=O)c(Cl)cc1Cl | inactive |  |
| N#Cc1nn(-c2c(Cl)cc(C(F)(F)F)cc2Cl)c(N)c1S(=O)C(F)(F)F (stereo not given) | inactive | 44.7 µM (active) |
| CC(C)C1(C)N=C(c2nc3ccccc3cc2C(=O)O)NC1=O (stereo not given) | inactive |  |
| COP(=S)(OC)Oc1nc(Cl)c(Cl)cc1Cl | inactive |  |
| Cc1cc(Cl)ccc1OCC(=O)O | inactive |  |
| COC(=O)C=C(C)OP(=O)(OC)OC | inactive |  |
| COc1nc(C)nc(NC(=O)NS(=O)(=O)c2ccccc2CCC(F)(F)F)n1 | inactive |  |
| C=CCC1=C(C)[C@@H](OC(=O)[C@@H]2[C@@H](C=C(C)C)C2(C)C)CC1=O | inactive |  |
| CCOc1cc(Oc2ccc(C(F)(F)F)cc2Cl)ccc1[N+](=O)[O-] | inactive |  |
| COC(=O)C(C)Oc1ccc(Oc2ccc(Cl)cc2Cl)cc1 (stereo not given) | inactive |  |
| CCCCNC(=O)n1c(NC(=O)OC)nc2ccccc21 | inactive |  |
| CCOC(=O)C(Cl)Cc1cc(-n2nc(C)n(C(F)F)c2=O)c(F)cc1Cl (stereo not given) | inactive |  |
| CCNc1nc(Cl)nc(NCC)n1 | inactive |  |
| O=C(O)c1nc(Cl)ccc1Cl | inactive |  |
| CC1=C(C(=O)Nc2ccccc2)SCCO1 | inactive |  |
| CCOP(=S)(OCC)SCn1c(=O)oc2cc(Cl)ccc21 | inactive |  |
| CCCN(CCC)c1c([N+](=O)[O-])cc(S(N)(=O)=O)cc1[N+](=O)[O-] | inactive |  |
| CNC(=S)S | inactive |  |
| CN(C)C(=S)SSC(=S)N(C)C | inactive |  |

| Structure (SMILES) | outcome | AC50 |
| --- | --- | --- |
| Oc1ccccc1-c1ccccc1 | inactive |  |
| CCCCOC(=O)c1ccccc1C(=O)OCCCC | inactive |  |
| COC(=O)c1ccccc1C(=O)OC | inactive |  |
| O=C(Nc1ccccc1)Nc1ccnc(Cl)c1 | inactive |  |
| O=C(O)COc1nc(Cl)c(Cl)cc1Cl | inactive |  |
| COC(=O)N(OC)c1ccccc1COc1ccn(-c2ccc(Cl)cc2)n1 | inactive |  |
| CS/C(C)=N/OC(=O)N(C)SN(C)C(=O)O/N=C(\C)SC | inactive |  |
| CCc1nn(C)c(C(=O)NCc2ccc(C(C)(C)C)cc2)c1Cl | inactive |  |
| CON(C)C(=O)Nc1ccc(Cl)c(Cl)c1 | inactive |  |
| Cc1ccc(-c2c(Cl)nc(C#N)n2S(=O)(=O)N(C)C)cc1 | inactive |  |
| C=CC1(C)OC(=O)N(c2cc(Cl)cc(Cl)c2)C1=O (stereo not given) | inactive |  |
| CCOC(=O)CC(SP(=S)(OC)OC)C(=O)OCC (stereo not given) | inactive |  |
| N#CC(CCc1ccc(Cl)cc1)(Cn1cncn1)c1ccccc1 (stereo not given) | inactive |  |
| CCNc1nc(Cl)nc(NC(C)C)n1 | inactive |  |
| C=CCC1=C(C)C(OC(=O)C2C(C=C(C)C)C2(C)C)CC1=O (stereo not given) | inactive |  |
| CNC(=O)ON=CC(C)(C)SC | inactive |  |
| Cc1c(F)c(F)c(COC(=O)C2C(/C=C(\Cl)C(F)(F)F)C2(C)C)c(F)c1F (stereo not given) | inactive |  |
| CCCCC(CC)COC(=O)c1ccccc1C(=O)OCC(CC)CCCC (stereo not given) | inactive |  |
| N#Cc1cc(Br)c(O)c(Br)c1 | inactive |  |
